Reference: PubChem BioAssay (NCI)
The panel holds about 83,000 compounds, 20% with a hit somewhere; the sample as a whole holds those more often.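 Assay: single dose, 48 h. Readout: percent growth (0 = no net growth; negative = cell death). Active: <10.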 Unmarked numbers belong to inactive results. Activity calls are given as the source filed them.

Legend:
Experiment in all cases: NCI-60 one-dose screen, 48 h (100 = growth as untreated, 0 = no growth, -100 = all killed)
Conditions in all cases: 10 µM
SK-MEL-2 melanoma = test system: SK-MEL-2 melanoma
EKVX NSCLC = test system: EKVX NSCLC
UO-31 renal = test system: UO-31 renal
TK-10 renal = test system: TK-10 renal
ACHN renal = test system: ACHN renal
CAKI-1 renal = test system: CAKI-1 renal
A498 renal = test system: A498 renal
CCRF-CEM leukemia = test system: CCRF-CEM leukemia
MOLT-4 leukemia = test system: MOLT-4 leukemia
SR leukemia = test system: SR leukemia
RPMI-8226 leukemia = test system: RPMI-8226 leukemia
OVCAR-8 ovarian = test system: OVCAR-8 ovarian
OVCAR-5 ovarian = test system: OVCAR-5 ovarian
SK-OV-3 ovarian = test system: SK-OV-3 ovarian
IGROV1 ovarian = test system: IGROV1 ovarian
OVCAR-3 ovarian = test system: OVCAR-3 ovarian
HS 578T breast = test system: HS 578T breast
NCI/ADR-RES ovarian = test system: NCI/ADR-RES ovarian
OVCAR-4 ovarian = test system: OVCAR-4 ovarian

Structure (SMILES) | growth (SK-MEL-2 melanoma) | growth (EKVX NSCLC) | growth (UO-31 renal) | growth (TK-10 renal) | growth (ACHN renal) | growth (CAKI-1 renal) | growth (A498 renal) | growth (CCRF-CEM leukemia) | growth (MOLT-4 leukemia) | growth (SR leukemia) | growth (RPMI-8226 leukemia) | growth (OVCAR-8 ovarian) | growth (OVCAR-5 ovarian) | growth (SK-OV-3 ovarian) | growth (IGROV1 ovarian) | growth (OVCAR-3 ovarian) | growth (HS 578T breast) | growth (NCI/ADR-RES ovarian) | growth (OVCAR-4 ovarian)
O=S(=O)(NCCO)c1ccc(OCCOc2ccc(S(=O)(=O)NCCO)cc2)cc1 | 100% | 99.1% | 81.9% | 99.5% | 101% | 94.2% | 86.1% | 102% | 99.6% | 104% | 98% | 98.7% | 99.2% | 96.1% | 99.9% | 111% | 104% | 97.8% | –
COc1ccc(-c2nnc(SC/C(=N\O)c3ccccc3)o2)cc1 | 102% | 95.8% | 97.1% | 107% | 101% | 95.1% | 80.8% | 88.9% | 80.4% | 100% | 88.8% | 107% | 108% | 87.9% | – | 99.1% | – | 91.2% | 104%
COC(=O)[C@]12CC[C@@H](C)[C@H](C)[C@@H]1C1=CC[C@@H]3[C@@]4(C)CC(=O)[C@H](O)[C@@]5(C)COC(=C45)C[C@@]3(C)[C@]1(C)CC2 | -74.1% (active) | -55.5% (active) | -87.5% (active) | -76.5% (active) | -83.8% (active) | -36.9% (active) | -84.1% (active) | -40.1% (active) | -54.9% (active) | -31.7% (active) | -32% (active) | -45.2% (active) | -40.4% (active) | -68.3% (active) | – | -84.7% (active) | -5.08% (active) | -59.7% (active) | -85.3% (active)
Clc1cc(Cl)c(OCCCCCCN2CCNCC2)c(Cl)c1 | 65.2% | 63.3% | 73.2% | 65.9% | 47.2% | 32.3% | 48.1% | 10.7% | -9.72% (active) | -13.9% (active) | -24.9% (active) | 76% | 71% | 98% | – | 45.7% | 55.3% | 75.8% | 86.9%
COc1ccc(-c2nnc(SCC(=O)c3ccccc3)o2)cc1 | 95.6% | 97.9% | 99.4% | 89.1% | 97.5% | 94.7% | 85.1% | 59.5% | 95.2% | 100% | 89% | 109% | 100% | 102% | – | 105% | 103% | 91.9% | 108%
CCOc1ccc(-n2cc(-c3ccc(N(C)C)cc3)[n+]3c2CCCCC3)cc1 | -7.29% (active) | 14.1% | 66.1% | 8.78% (active) | 22.2% | 60.9% | -10.2% (active) | 28.3% | 13.4% | 27.3% | 6.41% (active) | 12.2% | 40% | -5.85% (active) | – | 21.8% | 28.5% | 92.8% | 9.15% (active)
O=C1CC(c2cccc(-c3cccnc3)c2)=Nc2ccc(Br)cc2N1 | 49.5% | 36.9% | 41.9% | -9.34% (active) | 27.5% | 49.9% | -4.26% (active) | 50.8% | 27.1% | 51.1% | 40.7% | 17.2% | 91.5% | 46.5% | – | 45% | 27.9% | 19% | -4.81% (active)
COCc1cc2c(cc1Br)OCO2 | 96.7% | 102% | 84.6% | 95.7% | 101% | 95% | 91.2% | 71.9% | 107% | 106% | 95.1% | 98.8% | 92.5% | 95.3% | – | 111% | 101% | 88.7% | 111%
COc1ccc2oc(=O)cc(C(c3ccc[nH]3)c3ccc[nH]3)c2c1 | 5.1% (active) | 32.7% | 16.9% | 26.4% | 17.3% | 15.2% | -8.63% (active) | 11.3% | 6.26% (active) | 1.93% (active) | -3.8% (active) | -4.93% (active) | 34.8% | 7.19% (active) | – | -8.55% (active) | 18.8% | 7.99% (active) | 38.8%
Nc1nsc(C(=O)c2ccc(O)cc2)n1 | 102% | 97.9% | 79.5% | 108% | 91.1% | 92% | 115% | 89.8% | 110% | 99.2% | 90.7% | 91.1% | 93.6% | 92.8% | – | 95.2% | 98.1% | 103% | 105%
C=CCc1cc(Nc2c3ccc(Cl)cc3nc3ccc(OC)cc23)cc(CN(CC)CC)c1O | 18.5% | 0.403% (active) | 5.47% (active) | 12.7% | 4.15% (active) | 7.85% (active) | 20.6% | 5.06% (active) | -20.3% (active) | -20.4% (active) | -25.7% (active) | 8.73% (active) | 47.5% | 1.21% (active) | 25.5% | 6.47% (active) | – | 43.9% | 9.26% (active)
CCCCCC(CCC)COC(=O)c1ccc(OC)cc1 (configuration not stated) | 96% | 100% | 85.8% | 95.6% | 106% | 92.3% | 109% | 75.3% | 100% | 101% | 91.8% | 96.5% | 102% | 101% | – | 111% | 106% | 103% | 109%
CCCCCCN=C(N)CCCCCCCCCCC(N)=NCCCCCC | 38.3% | 34.6% | 78.6% | 55.6% | 48.5% | 55.9% | 37% | 29.5% | 38.2% | 61.7% | 28.8% | 21.8% | 49.1% | 31.3% | – | 20% | 26.6% | 84% | 27.6%
CN(C)c1ccc2c(c1)OC(N)=C(C#N)C2c1ccc2c(c1)CCCN2C (configuration not stated) | 30.7% | 34.5% | 51.4% | 70.3% | 52.8% | 40% | -8.42% (active) | 24.5% | 35.8% | 29.5% | 34.5% | 30.9% | 78.2% | 24.4% | – | 3.67% (active) | 20.1% | 0.712% (active) | 56.3%
CC(=O)c1ccc(NCn2nc(-c3ccc(Cl)cc3)oc2=S)cc1 | 99.3% | 103% | 95.8% | 95.9% | 96.1% | 97% | 106% | 103% | 81.8% | 85.1% | 105% | 105% | 85.2% | 94.4% | – | 108% | 96.2% | 101% | 113%
CC1(C)CNC(=O)N1 | 98.8% | 96% | 87.7% | 97.7% | 110% | 97.1% | 95.5% | 95.4% | 101% | 95.2% | 95.8% | 99.8% | 108% | 95.6% | 99.9% | 108% | – | 109% | 99.7%
